Test systems include DU-145 prostate; K-562 leukemia; MALME-3M melanoma; MDA-MB-231 breast; RXF 393 renal; SF-268 CNS; SF-295 CNS; SF-539 CNS; UACC-257 melanoma; M14 melanoma; HCT-15 colon; HT29 colon; SNB-75 CNS; SNB-19 CNS; U251 CNS; SK-MEL-5 melanoma; UACC-62 melanoma; LOX IMVI melanoma; SK-MEL-28 melanoma.
Experiment in all cases: NCI-60 one-dose screen, 48 h (100 = growth as untreated, 0 = no growth, -100 = all killed)
Holding throughout (settings): 10 µM unless noted

Where “and” joins values, the source holds several entries; their conditions need not be identical. Identical values can stand only once. About 83,000 compounds went through this panel and 20% of them were active in at least one assay; those are over-represented in the sample as a whole.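 Percent growth is the endpoint: 0 to 100 indicates growth inhibition (40 means 60% inhibition), 0 means no net growth, and negative values indicate cell death.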 Calls of active or inactive are those of the source. The calls were made as follows: active = growth percent below 10; inactive = the rest.

As to `Cc1ccc(NS(=O)(=O)c2ccc(C)cc2)cc1`, the growth is 101% (inactive) and 104% (inactive) with DU-145 prostate; 85.7% (inactive) and 101% (inactive) in the experiment on K-562 leukemia; 105% (inactive) and 101% (inactive) in the experiment on MALME-3M melanoma; 103% (inactive) and 107% (inactive) in the experiment on MDA-MB-231 breast; 103% (inactive) and 96.1% (inactive) in the experiment with RXF 393 renal; 97.8% (inactive) and 93.1% (inactive) in the experiment on SF-268 CNS. Besides, the growth is 95.5% (inactive) and 93.4% (inactive) with SF-295 CNS; 111% (inactive) and 101% (inactive) with SF-539 CNS; 89.8% (inactive) and 77.2% (inactive) with UACC-257 melanoma; 98% (inactive) and 99.2% (inactive) in the experiment on M14 melanoma; 101% (inactive) and 104% (inactive) in the experiment with HCT-15 colon; 101% (inactive) and 90.4% (inactive) in the experiment on HT29 colon. Also, the growth in the experiment with SNB-75 CNS was 87.7% (inactive) and 102% (inactive); in the experiment on SNB-19 CNS, 106% (inactive) and 102% (inactive); in the experiment on U251 CNS, 96.9% (inactive) and 86.6% (inactive); in the experiment on SK-MEL-5 melanoma, 97.8% (inactive) and 95.3% (inactive); with UACC-62 melanoma, 91% (inactive) and 99.2% (inactive); with LOX IMVI melanoma, 99.2% (inactive) and 96% (inactive). Also, the growth in the experiment on SK-MEL-28 melanoma is 116% (inactive) and 110% (inactive).

As for `CC(=O)C(=Cc1ccc(C=C(C(C)=O)C(C)=O)cc1)C(C)=O`, the growth was 23.6% (inactive) in the experiment on DU-145 prostate; 2.87% (active) in the experiment on K-562 leukemia; -18.6% (active) with MALME-3M melanoma; -3.61% (active) with MDA-MB-231 breast; -58.5% (active) with RXF 393 renal; 19.7% (inactive) with SF-268 CNS. In addition, the growth is 86.4% (inactive) in the experiment on SF-295 CNS; -1.57% (active) in the experiment with SF-539 CNS; 19.1% (inactive) in the experiment with UACC-257 melanoma; 4.86% (active) with M14 melanoma; -32.7% (active) in the experiment with HCT-15 colon; -60.5% (active) in the experiment with HT29 colon. The growth in the experiment on SNB-75 CNS was 73.1% (inactive); in the experiment on SNB-19 CNS it was 19.1% (inactive); with U251 CNS, -23.7% (active); in the experiment on SK-MEL-5 melanoma, 72.8% (inactive); in the experiment on UACC-62 melanoma it was -41.6% (active); in the experiment with SK-MEL-28 melanoma it was -34.8% (active).

For `O=C1OCc2cccc3cccc1c23`, the growth in the experiment with DU-145 prostate is 107% (inactive); in the experiment with K-562 leukemia it was 103% (inactive); with MALME-3M melanoma, 107% (inactive); in the experiment on MDA-MB-231 breast, 111% (inactive); in the experiment on RXF 393 renal, 102% (inactive); in the experiment on SF-268 CNS it was 103% (inactive). Besides, the growth in the experiment with SF-295 CNS is 102% (inactive); in the experiment with SF-539 CNS it was 98.4% (inactive); in the experiment with UACC-257 melanoma, 94.3% (inactive); in the experiment with M14 melanoma it was 103% (inactive); with HCT-15 colon it was 94.6% (inactive); in the experiment with HT29 colon, 105% (inactive). Moreover, the growth is 85.2% (inactive) in the experiment with SNB-75 CNS; 104% (inactive) in the experiment on SNB-19 CNS; 106% (inactive) in the experiment on U251 CNS; 101% (inactive) in the experiment with SK-MEL-5 melanoma; 95.5% (inactive) with UACC-62 melanoma; 103% (inactive) in the experiment with LOX IMVI melanoma. Besides, the growth in the experiment on SK-MEL-28 melanoma was 107% (inactive).

Consider `O=C(/C=C/c1cccc(Cl)c1)c1ccccc1`, for which the growth in the experiment with DU-145 prostate is 101% (inactive) and 87.6% (inactive); in the experiment on K-562 leukemia, 28.7% (inactive) and 46.5% (inactive); with MALME-3M melanoma, 104% (inactive); in the experiment on MDA-MB-231 breast it was 105% (inactive) and 89.2% (inactive); in the experiment with RXF 393 renal it was 85.4% (inactive); in the experiment on SF-268 CNS, 99.9% (inactive) and 98.4% (inactive). Moreover, the growth in the experiment on SF-295 CNS was 93.9% (inactive) and 95.8% (inactive); with SF-539 CNS, 105% (inactive) and 97.9% (inactive); in the experiment with UACC-257 melanoma, 100% (inactive) and 94.4% (inactive); in the experiment on M14 melanoma, 86.8% (inactive) and 83% (inactive); in the experiment with HCT-15 colon it was 56.7% (inactive) and 62.8% (inactive); in the experiment with HT29 colon it was 95.2% (inactive) and 32.4% (inactive). Moreover, the growth in the experiment with SNB-75 CNS was 104% (inactive) and 95.2% (inactive); in the experiment on SNB-19 CNS, 89.3% (inactive) and 76.4% (inactive); with U251 CNS, 75.9% (inactive) and 45% (inactive); in the experiment with SK-MEL-5 melanoma, 94% (inactive) and 93.4% (inactive); in the experiment on UACC-62 melanoma it was 81.5% (inactive); in the experiment on LOX IMVI melanoma, 60.5% (inactive) and 20.8% (inactive). The growth in the experiment on SK-MEL-28 melanoma was 114% (inactive) and 109% (inactive).

Turning to `Oc1c(Br)cc(Cl)cc1C(c1cc(Cl)cc(Br)c1O)C(Cl)(Cl)Cl`, the growth with DU-145 prostate is 31.1% (inactive); with K-562 leukemia it was 13.7% (inactive); with MALME-3M melanoma, -0.8% (active); with MDA-MB-231 breast, -11.3% (active); with RXF 393 renal, 12% (inactive); in the experiment with SF-268 CNS it was 21.9% (inactive). Besides, the growth was 9.03% (active) in the experiment with SF-295 CNS; 30.8% (inactive) in the experiment on SF-539 CNS; 33% (inactive) in the experiment with UACC-257 melanoma; 31.4% (inactive) with M14 melanoma; 17.2% (inactive) in the experiment with HCT-15 colon; 10.1% (inactive) with HT29 colon. Further, the growth with SNB-75 CNS was 68.1% (inactive); with SNB-19 CNS, 24.7% (inactive); with U251 CNS it was 15.2% (inactive); with SK-MEL-5 melanoma it was -64.6% (active); in the experiment with UACC-62 melanoma, 13.3% (inactive); in the experiment with SK-MEL-28 melanoma it was 38.1% (inactive).

`COc1cc(/C=C(/C)C[N+](=O)[O-])ccc1O`: the growth in the experiment on DU-145 prostate was 101% (inactive); with K-562 leukemia, 69.7% (inactive); in the experiment with MALME-3M melanoma it was -12.2% (active); in the experiment with MDA-MB-231 breast, 89.8% (inactive); in the experiment on RXF 393 renal, 91.2% (inactive); with SF-268 CNS it was 101% (inactive). In addition, the growth in the experiment on SF-295 CNS was 99.3% (inactive); in the experiment on SF-539 CNS it was 105% (inactive); in the experiment on UACC-257 melanoma, 33.5% (inactive); in the experiment on M14 melanoma, 83.2% (inactive); with HCT-15 colon it was 46.1% (inactive); in the experiment with HT29 colon, 101% (inactive). For the same compound, the growth is 78.4% (inactive) in the experiment on SNB-75 CNS; 97.8% (inactive) in the experiment with SNB-19 CNS; 92% (inactive) with U251 CNS; 101% (inactive) in the experiment with SK-MEL-5 melanoma; 83.6% (inactive) in the experiment on UACC-62 melanoma; 47.5% (inactive) with LOX IMVI melanoma. Besides, in the experiment with SK-MEL-28 melanoma, the growth is 54.3% (inactive).

As for `COC(=O)Nc1nc2ccc(C(=O)c3ccccc3)cc2[nH]1`, the growth was 26.8% (inactive) and -20.2% (active) and -19.3% (active) in the experiment with DU-145 prostate; 6.5% (active) and 4.72% (active) and 4.39% (active) in the experiment on K-562 leukemia; 26.5% (inactive) and 58.6% (inactive) and 54.1% (inactive) in the experiment on MALME-3M melanoma; 51.3% (inactive) and 25.5% (inactive) and 38% (inactive) in the experiment with MDA-MB-231 breast; -12.3% (active) and -5.96% (active) with RXF 393 renal; 53.7% (inactive) and 21.3% (inactive) and 27.4% (inactive) in the experiment on SF-268 CNS. Also, the growth in the experiment on SF-295 CNS is 0.877% (active) and -10.3% (active) and -13.1% (active); in the experiment on SF-539 CNS, 2.99% (active) and -28.1% (active) and -34% (active); in the experiment on UACC-257 melanoma, 61% (inactive) and 77.2% (inactive) and 69.8% (inactive); in the experiment with M14 melanoma, -24.2% (active) and 0.911% (active) and 20.7% (inactive); in the experiment with HCT-15 colon, 30.2% (inactive) and 14.1% (inactive) and 15.8% (inactive); in the experiment on HT29 colon, 4% (active) and 5.13% (active) and 2.8% (active). Moreover, the growth with SNB-75 CNS is 8.68% (active) and 89.4% (inactive) and 23.9% (inactive); with SNB-19 CNS it was 33.6% (inactive) and 14.3% (inactive) and 33.1% (inactive); with U251 CNS it was 23.7% (inactive) and 19.9% (inactive) and 16.9% (inactive); with SK-MEL-5 melanoma, 8.39% (active) and 4.91% (active) and -9.41% (active); in the experiment with UACC-62 melanoma it was 47.8% (inactive) and 31.1% (inactive) and 37.4% (inactive); in the experiment with LOX IMVI melanoma it was 37.6% (inactive) and 31.3% (inactive) and 31.1% (inactive). Also, the growth in the experiment on SK-MEL-28 melanoma is 48.9% (inactive) and 61.5% (inactive) and 55.6% (inactive).

For the origin of these results see PubChem BioAssay (NCI).
